According to PubChem BioAssay AID504773 (Broad Institute, 2011):
Results with a measured potency or affinity are listed apart. Active and inactive are the calls of the source.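 How the source made its calls: active means polarization signal falls with dose and the fitted half-maximal concentration is at or below ten times the sample's top valid dose; inconclusive means flat curve at 30 to 70% inhibition, or poor fit; inactive means signal rises, flat within 30%, or potency beyond limit.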

molecular target: Golgi-associated PDZ and coiled-coil motif-containing protein (Homo sapiens) (UniProt Q9HD26); assay: potency against CAL PDZ-peptide interaction – biochemical, fluorescence polarization, Cerulean-tagged CAL PDZ, cherry-picks, dose response (AID 504773); details: CAL PDZ-peptide binding, 1 h; series mostly up to 50 µM

outcome, inactive:
COc1ccc(Nc2cccccc2=O)cc1, CC1CCC(NS(=O)(=O)c2ccc3c(c2)n(C)c(=O)c(=O)n3C)CC1 (stereo unspecified), COc1ccc(C(=O)NC2(C(F)(F)F)C(=O)Nc3c2c(=O)[nH]c(=O)n3CCc2ccc(OC)c(OC)c2)cc1 (stereo unspecified), CS(=O)(=O)c1ccc(Cl)c(NC(=O)COC(=O)c2c(Cl)cccc2Cl)c1, CCOc1ccc(N(CC(=O)N2CCN(Cc3ccccc3)CC2)S(C)(=O)=O)cc1, O=C(C=Cc1ccccc1)c1cc(Br)ccc1O, CC1Cc2ccccc2N1C(=O)CNc1ccccc1N1CCCCC1 (stereo unspecified), O=C(NCc1cccs1)c1cccn2c(=O)c3sccc3nc12, CCOc1ccc(S(=O)(=O)N2CCCCC2)c(C)c1C, CCN(CC)S(=O)(=O)c1ccc2nc(NC(=O)c3ccco3)sc2c1, CC(O)CNCCCOc1cccc(Oc2ccccc2)c1 (stereo unspecified), CCOc1ccccc1N(CC(=O)Nc1cccc2ccccc12)S(C)(=O)=O, COc1cc(C(=O)NC(C)CCc2ccccc2)cc(OC)c1OC (stereo unspecified), COC(=O)CN1C(=O)N/C(=C/c2cc(Cl)c(OC)c(OC)c2)C1=O, CCN(CC)CCn1c(SCC(=O)NCc2ccccc2)nc2c(sc3ccccc32)c1=O, O=C(Nc1ccccc1Cl)Nc1cccnc1Cl, CCCCN(CCCC)CCNC(=O)c1ccc2nc(-c3ccccc3NC(C)=O)c(=O)[nH]c2c1, C/C(=N\NC(=O)c1cc(-c2ccc(C)s2)nc2ccccc12)c1cccnc1, COc1ccc(OC)c(S(=O)(=O)NCCCn2ccnc2)c1, COc1cc(Cl)c(CN2CCCC(CO)(Cc3cccc(Cl)c3)C2)cc1OC (stereo unspecified), Cc1ccc2nc(CSc3nnc(-c4ccncc4)n3C)cc(=O)n2c1, CCOC(=O)c1ccc(NC(=S)N2CCCC(C(=O)N3CCCC3)C2)cc1 (stereo unspecified), COc1ccc(C2/C(=C(/O)c3ccc(C)cc3)C(=O)C(=O)N2C)c(OC)c1 (stereo unspecified), CCNC(=S)N1CCc2cc(OC)c(OC)cc2C1COc1ccc(OC)cc1 (stereo unspecified), COc1ccc(-n2c(=S)[nH]c3c(sc(=S)n3-c3ccccc3)c2=O)c(OC)c1, COc1ccccc1NC(=O)c1c([N+](=O)[O-])cnn1C, O=C(NCc1ccc(Cl)cc1)C(=O)NCC1OCCN1C(=O)c1ccc(Cl)cc1 (stereo unspecified), CC(=O)Nc1sc2c(c1C(c1ccccn1)N1CCN(C)CC1)CCCC2 (stereo unspecified), Cc1cc(Cl)c(Cl)cc1S(=O)(=O)NCCCn1ccnc1, O=C(NCc1ccccc1)c1cc2ccc(O)cc2oc1=O, S=C(NCCc1ccccc1)N1CCn2cccc2C1c1cccnc1 (stereo unspecified), CNC(=O)c1nnn(Cc2ccccc2)c1NC(C)=O, Cn1c(=O)c2c(nc(SCC(=O)NCC3CCCO3)n2Cc2ccc(F)cc2)n(C)c1=O (stereo unspecified), Cc1ccc2nc3c(nc2c1)-c1ccccc1C3=O, Cc1cccc(N(Cc2cc(=O)[nH]c3ccccc23)C(=O)C(C)C)c1, CN(c1nc(-c2ccc(Br)cc2)cs1)C1CCS(=O)(=O)C1 (stereo unspecified)
